Experimental data: PubChem BioAssay
Active and inactive are the calls of the source. The rule behind the calls is not given here.

The molecules below were run against L-lactate dehydrogenase (Plasmodium falciparum (isolate CDC / Honduras)) (UniProt Q27743) (assay: PfLDH activity inhibition – cell lysate, 3D7 strain, counter-screen for P. falciparum growth inhibition project (AID 2304;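 note: 0% = vehicle and 100% = reference inhibitor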)). Conditions: P. falciparum 3D7 crude extract, LDH APAD/NBT absorbance; at 2 µM; active compounds read high.
Chain of L-lactate dehydrogenase (Plasmodium falciparum (isolate CDC / Honduras)) (Q27743 whole entry, looked up): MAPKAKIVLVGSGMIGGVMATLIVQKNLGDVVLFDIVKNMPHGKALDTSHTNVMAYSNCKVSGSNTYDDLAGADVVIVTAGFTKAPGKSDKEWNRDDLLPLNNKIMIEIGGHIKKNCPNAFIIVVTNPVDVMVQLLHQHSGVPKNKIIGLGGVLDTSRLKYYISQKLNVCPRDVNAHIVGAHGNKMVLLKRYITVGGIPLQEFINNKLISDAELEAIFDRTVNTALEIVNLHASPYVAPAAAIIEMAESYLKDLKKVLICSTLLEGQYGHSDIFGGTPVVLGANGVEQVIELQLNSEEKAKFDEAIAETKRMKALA

Compound	inhibition
CC[C@H]1CN2CC[C@H]1C[C@H]2[C@H](O)c1cc(-c2ccccc2F)nc2ccc(OC)cc12	1% (inactive)
O=C(CNC1CCCCC1)c1ccc(O)c(O)c1	4% (inactive)
CCCc1c(C(=O)NC2CCC(CN3CCC(c4c[nH]c5ccccc45)CC3)CC2)cnn1-c1c(Cl)cc(Cl)cc1Cl (stereo unspecified)	-5% (inactive)
CC[C@H]1CN2CC[C@H]1C[C@H]2[C@H](O)c1ccnc2ccc(OC)cc12	-4% (inactive)
Oc1ccccc1CNCC(O)c1cccc(C(F)(F)F)c1 (stereo unspecified)	0% (inactive)
CN1CC=C(c2c[nH]c3ccc(Br)cc23)CC1	1% (inactive)
[O-]c1n[n+](C2CCCCC2)no1	-5% (inactive)
OC(CNCc1ccccc1OC(F)F)c1cccc(C(F)(F)F)c1 (stereo unspecified)	-2% (inactive)
CCC1(C)CC(CCNCc2ccccc2O)(c2ccc(F)cc2)CCO1 (stereo unspecified)	6% (inactive)
CC[C@@]1(O)C(=O)OCc2c1cc1n(c2=O)Cc2c-1nc1cc3c(cc1c2CN1CCOCC1)OCO3	4% (inactive)
COCCSc1ccc(CC(C)NCC(O)c2cccc(Cl)c2)cc1 (stereo unspecified)	-1% (inactive)
CN(c1cc(NC(=O)c2ccc(F)cc2)ccn1)C1CCN(Cc2cccc(O)c2)CC1	2% (inactive)
CC(Cc1ccc(Sc2ccccc2)cc1)NCC(O)c1cccc(C(F)(F)F)c1 (stereo unspecified)	2% (inactive)
C[C@@H](CC1CCCCC1)NCc1ccccc1O	3% (inactive)
CC(C)CNCc1cccc(-c2ccc(CN(C(=O)Nc3ccccc3)C3CCN(Cc4ccccc4)CC3)cc2)c1	-2% (inactive)
Cc1[nH]c2ccccc2c1C1=CCN(C[C@H]2C[C@@H]2C(=O)c2ccccc2)CC1	-3% (inactive)
